Measurements: PubChem BioAssay
Activity calls are given as the source filed them. Unless noted, no rule for the calls is given here.

What was measured:
[1] = test system: XIP peptide (Xip251-270) binding; assay: small-molecule binders of XIP peptide, primary screen, biochemical, small-molecule microarray, fluorescence 635/667 nm, 0.1 µg/mL protein (AID 1182); settings: fluorescent protein binding, 635 nm, higher = more signal, called active from +8 up or from −8 down
[2] = test system: XIP peptide (Xip251-270); assay: small-molecule binders of XIP peptide, primary screen, biochemical, small-molecule microarray, fluorescence 635/667 nm, 0.5 µg/mL protein (AID 1183); settings: small-molecule microarray binding, fluorescence 635 nm; higher = more signal
[3] = Plasmodium falciparum growth inhibition, primary screen, strain 3D7, DAPI fluorescence, 100 nL (AID 1184);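 also: parasites grown inside human red blood cells in medium with human serum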; settings: P. falciparum 3D7 growth, 3 d, higher = more signal
[4] = target: Homeobox protein Hox-A13 (Mus musculus) (UniProt Q62424); assay: inhibitors of HoxA13-DNA binding, primary screen, biochemical, fluorescence polarization, labeled oligonucleotide (AID 1185); settings: 15 min, higher = more signal, called active from +8 up or from −8 down
[5] = inhibitors of hydroxyurea-induced Chk1 phosphorylation, primary screen, imaging, HeLa, phospho-Chk1 antibody, percent positive cells (AID 1186); settings: hydroxyurea-induced phospho-Chk1 immunofluorescence imaging, higher = more signal
[6] = inhibitors of hydroxyurea-induced Chk1 phosphorylation, primary screen, imaging, HeLa, phospho-Chk1 nuclear intensity (AID 1187); settings: hydroxyurea-induced phospho-Chk1 immunofluorescence imaging, higher = more signal

Chain of Homeobox protein Hox-A13 (Mus musculus) (Q62424 whole entry, looked up): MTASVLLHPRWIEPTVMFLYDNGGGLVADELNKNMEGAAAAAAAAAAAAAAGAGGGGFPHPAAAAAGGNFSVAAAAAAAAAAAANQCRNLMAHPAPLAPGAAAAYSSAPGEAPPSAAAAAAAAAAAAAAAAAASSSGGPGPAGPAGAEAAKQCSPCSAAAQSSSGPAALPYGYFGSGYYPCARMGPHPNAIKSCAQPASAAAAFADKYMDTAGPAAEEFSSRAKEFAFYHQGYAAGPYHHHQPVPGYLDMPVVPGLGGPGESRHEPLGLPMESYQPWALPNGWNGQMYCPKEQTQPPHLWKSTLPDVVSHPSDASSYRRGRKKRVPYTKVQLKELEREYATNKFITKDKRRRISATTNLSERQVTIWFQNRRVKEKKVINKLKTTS

Row | Compound | composite z-score [1] | composite z-score [2] | z-score [3] | z-score [4] | z-score [5] | z-score [6]
1 | [N-]=[N+]=NCc1ccccc1[C@H]1OC(c2ccc(OCCCO)cc2)=N[C@@]1(Cc1ccccc1N=[N+]=[N-])C(=O)NCCN1CCOCC1 | 0.175 (inactive) | 0.795 | -2.21 | -3.06 (inactive) | 0.0262 (inactive) | -0.0057 (inactive)
2 | Cc1ccccc1C(O)C1C=CC2C(=O)N(C)C(=O)C2N1Nc1ccc([N+](=O)[O-])cc1[N+](=O)[O-] (configuration not stated) | 3.99 (inactive) | 0.476 | 0.368 | -4.08 (inactive) | 0.348 (inactive) | -0.0828 (inactive)
3 | CC(C)c1ccc(NN2C(C(O)c3cccs3)C=CC3C(=O)N(c4ccccc4)C(=O)C32)cc1 (configuration not stated) | 0.213 (inactive) | 0.499 | -0.512 | -3.33 (inactive) | 0.847 (inactive) | 0.219 (inactive)
4 | C=CCOc1ccc([C@@H]2CC=C(C(=O)OCC)[C@H](c3cccc(Br)c3)N2S(=O)(=O)c2ccc(C)cc2)cc1 | -0.355 (inactive) | -0.498 | -1.94 | 0.422 (inactive) | -0.0778 (inactive) | 0.295 (inactive)
5 | CN1C(=O)C2C=CC(C(O)c3cccc4ccccc34)N(NC(=O)OC(C)(C)C)C2C1=O (configuration not stated) | 0.704 (inactive) | 0.586 | 0.99 | -3.88 (inactive) | 0.326 (inactive) | -0.397 (inactive)
6 | COc1ccc(C(=O)Nc2ccc(CN3C(=O)[C@@]4(O[C@@H](CC(=O)N5Cc6ccccc6C[C@H]5CO)[C@H]([Si](C)(C)c5ccc(OC)cc5)[C@H]4C)c4ccccc43)cc2)cc1 | 1.38 (inactive) | 0.701 | -1.23 | -2.48 (inactive) | 0.175 (inactive) | 0.514 (inactive)
7 | NC(=O)NCC#Cc1ccc2c(c1)[C@]1(C(=O)N2)[C@H](c2ccc(O)cc2)N2[C@H](c3ccccc3)[C@H](c3ccccc3)OC(=O)[C@H]2[C@@H]1C(N)=O | -0.0765 (inactive) | 0.603 | 0.637 | -4.21 (inactive) | -0.681 (inactive) | -0.878 (inactive)
8 | CC1C=C(CCCO)C=C(C(=O)OCCS(C)(=O)=O)C(C(=O)OCCS(C)(=O)=O)=CN1Cc1cccc(OC(F)(F)F)c1 (configuration not stated) | 0.392 (inactive) | -0.0318 | -2.67 | -7.2 (inactive) | -0.0917 (inactive) | 0.397 (inactive)
9 | O=C1O[C@H](c2ccccc2)[C@H](c2ccccc2)N2[C@H]1[C@@H](C(=O)N1CCCCCCC1)[C@]1(C(=O)Nc3ccc(C#CCCO)cc31)[C@H]2c1ccc(OCCO)cc1 | 5.42 (inactive) | 0.963 | -1.98 | -8.67 (active) | -0.141 (inactive) | -0.203 (inactive)
10 | COC(=O)[C@@]1(Cc2ccc(F)cc2)[C@H]2c3cc(C(=O)N(C)C)n(CCSCCO)c3C[C@H]2CN1C(=O)c1ccccc1 | 0.235 (inactive) | 0.0692 | -0.404 | -4.76 (inactive) | 0.511 (inactive) | 0.469 (inactive)
11 | CCCN1C(=O)[C@@]2(Cc3ccccc3)N=C(c3ccc(OCCCO)cc3)O[C@H]2c2ccccc21 | 1.19 (inactive) | 0.808 | -2.38 | -4.39 (inactive) | 0.276 (inactive) | 0.555 (inactive)
12 | CCCC=C(CCC)[C@@H](NS(=O)(=O)c1cccc2cccnc12)c1ccc(C(=O)OC)cc1 | -0.357 (inactive) | 0.315 | -0.271 | -2.22 (inactive) | -0.767 (inactive) | -0.492 (inactive)
13 | Cc1ccc(-c2cccc(=O)o2)cc1 | -0.0449 (inactive) | -0.776 | 0.842 | -1.28 (inactive) | 0.45 (inactive) | -0.203 (inactive)
14 | COc1ccc([Si](C)(C)[C@@H]2[C@@H](CCO)O[C@]3(C(=O)N(Cc4cccc(N5C(=O)COc6ccccc65)c4)c4ccccc43)[C@H]2C)cc1 | -0.417 (inactive) | 0.763 | -2.78 | -1.01 (inactive) | -1.02 (inactive) | -1.18 (inactive)
15 | CN(C)C(=O)[C@@]1(CCC(=O)OC(C)(C)C)N=C(c2ccc(OCCCO)cc2)O[C@H]1c1ccccc1N=[N+]=[N-] | 1.55 (inactive) | 0.825 | -2.36 | -5.33 (inactive) | -0.146 (inactive) | -0.222 (inactive)
16 | COCCCNC(=O)[C@@]1(Cc2ccccc2)COC(c2ccc(OCCCO)cc2)=N1 | 0.506 (inactive) | 0.811 | -0.723 | -4.31 (inactive) | -0.0447 (inactive) | -0.109 (inactive)
17 | COC(=O)C(CC#Cc1ccc2c(c1)[C@]1(C(=O)N2)[C@H](C(=O)N2CCc3cc(OC)c(OC)cc3C2)[C@H]2C(=O)O[C@H](c3ccccc3)[C@H](c3ccccc3)N2[C@@H]1c1ccc(OCCO)cc1)C(=O)OC | 0.916 (inactive) | 0.761 | -1.76 | -10.5 (active) | -0.197 (inactive) | 0.277 (inactive)
